Among the data in PubChem BioAssay (NCI) are growth values, retold here.

Structures are written as SMILES. The panel holds about 83,000 compounds, 20% with a hit somewhere; the sample as a whole holds those more often.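 96-well plates, one dose, 48 hours. Percent growth reported; active if below 10.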 A number with no mark means an inactive call. Activity calls are given as the source filed them.

Among the test systems are DU-145 prostate; K-562 leukemia; MALME-3M melanoma; MDA-MB-231 breast; RXF 393 renal; SF-268 CNS; SF-295 CNS; SF-539 CNS; UACC-257 melanoma; M14 melanoma.
Common to all, as to assay: NCI-60 one-dose screen, 48 h (100 = growth as untreated, 0 = no growth, -100 = all killed)
Common to all, as to conditions: 10 µM

For `Cc1nc(Nc2nc(C)c3ccc(OCCN4CCOCC4)cc3n2)[nH]c(=O)c1C`, the growth was 14.9% in the assay with DU-145 prostate; 14.1% in the assay with K-562 leukemia; -69.8% (active) in the assay with MALME-3M melanoma; -67.1% (active) with MDA-MB-231 breast; -78% (active) with RXF 393 renal; 9.74% (active) in the assay with SF-268 CNS. Also, the growth was -29.3% (active) in the assay on SF-295 CNS, -61.7% (active) in the assay with SF-539 CNS, -14.9% (active) in the assay on UACC-257 melanoma and 18% in the assay with M14 melanoma.
In the case of `CCN1CCN(Cc2ccc(NC(=O)c3cccc(-n4cc(-c5ccc(NC(C)=O)nc5)nn4)c3)cc2C(F)(F)F)CC1`, the growth with DU-145 prostate is 104%; in the assay on K-562 leukemia it was -28.4% (active); in the assay on MALME-3M melanoma, 53.1%; with MDA-MB-231 breast, 75.8%; in the assay on RXF 393 renal it was 102%; in the assay on SF-268 CNS, 123%. The growth in the assay with SF-295 CNS was 93.1%; in the assay on SF-539 CNS, 73.1%; in the assay on UACC-257 melanoma it was 87%; in the assay on M14 melanoma, 78.3%.
With `O=C(c1ccc(O)cc1)C1[C@H](c2ccccc2Br)[C@@H](c2ccccc2)NC12C(=O)Nc1ccc(Cl)cc12` (stereo not given in full), the growth in the assay with DU-145 prostate was 32.5%; in the assay with K-562 leukemia, 7.61% (active); in the assay on MALME-3M melanoma it was -10.7% (active); in the assay on MDA-MB-231 breast, -57.3% (active); in the assay on RXF 393 renal, -19.5% (active); in the assay with SF-268 CNS, 27.7%. Besides, the growth was -6.39% (active) in the assay with SF-295 CNS, 8.24% (active) in the assay with SF-539 CNS, 25% in the assay with UACC-257 melanoma and 28.4% in the assay on M14 melanoma.
Take `CC(=O)OC[C@@]1(C)C2CC[C@]3(C)C(CC=C4C5CC(C)(C)CC[C@]5(C(=O)Nc5ccccc5)CC[C@]43C)[C@@]2(C)C[C@@H](OC(C)=O)[C@@H]1OC(C)=O` (stereo not given in full): the growth in the assay with DU-145 prostate was 44.9%; in the assay with K-562 leukemia, 12.7%; in the assay with MALME-3M melanoma, 54.3%; in the assay with MDA-MB-231 breast, 60.6%; in the assay with RXF 393 renal it was 64.2%; in the assay on SF-268 CNS it was 52.5%. For the same compound, the growth was 19.9% with SF-295 CNS, 41.6% with SF-539 CNS, 18.5% with UACC-257 melanoma and 50.9% in the assay with M14 melanoma.
Regarding `CO[C@@H]1CSS[C@H]1Cn1nc(-c2ccc(Oc3ccccc3)cc2)c2c(N)ncnc21`, the growth is 73.5% in the assay with DU-145 prostate; 8.2% (active) in the assay with K-562 leukemia; 63.4% in the assay with MALME-3M melanoma; 72.6% in the assay with MDA-MB-231 breast; 35.5% in the assay on RXF 393 renal; 70% with SF-268 CNS. For the same compound, the growth was 43.1% with SF-295 CNS, 50% with SF-539 CNS, 40.8% in the assay with UACC-257 melanoma and -64.2% (active) in the assay with M14 melanoma.
As for `COc1ccccc1[C@H]1C(C(=O)c2ccc(Cl)cc2)C2(N[C@@H]1c1ccccc1)C(=O)Nc1ccccc12` (stereo not given in full), the growth is 3.98% (active) with DU-145 prostate; 0.571% (active) in the assay on K-562 leukemia; -37.4% (active) with MALME-3M melanoma; -71.9% (active) with MDA-MB-231 breast; -73.8% (active) in the assay with RXF 393 renal; 10.2% in the assay with SF-268 CNS. The growth is -63.6% (active) in the assay with SF-295 CNS, -60.8% (active) with SF-539 CNS, -2.04% (active) with UACC-257 melanoma and 5.88% (active) in the assay with M14 melanoma.
On to `N#Cc1c(NC(=O)c2ccc(C(F)(F)F)c(Cl)c2)sc2c1CCC(=O)C2`, for which the growth in the assay with DU-145 prostate is 19.5%; in the assay on K-562 leukemia, 0.454% (active); with MALME-3M melanoma it was -56.9% (active); in the assay on MDA-MB-231 breast it was -87.5% (active); in the assay with RXF 393 renal, -86.3% (active); in the assay with SF-268 CNS it was -22.7% (active). Further, the growth in the assay on SF-295 CNS was -88.9% (active); with SF-539 CNS it was -87.6% (active); in the assay with UACC-257 melanoma, -23.3% (active); with M14 melanoma, -68.8% (active).
In the case of `COC[C@@H](CC(C)C)N=C1N/C(=C\c2ccc3ncsc3c2)C(=O)N1C`, the growth in the assay with DU-145 prostate is 20.9%; in the assay with K-562 leukemia it was 17.7%; in the assay on MALME-3M melanoma, 7.51% (active); in the assay with MDA-MB-231 breast, 0.748% (active); in the assay with RXF 393 renal, -19.2% (active); in the assay on SF-268 CNS, 19.1%. The growth is 23.2% in the assay with SF-295 CNS, -15.6% (active) in the assay on SF-539 CNS, 6.69% (active) in the assay with UACC-257 melanoma and 38.1% with M14 melanoma.
Take `C=C1CCC2C3(C)COC(c4c(F)cccc4F)OC3CCC2(C)C1C/C=C1/C(=O)OCC1O` (stereo not given): the growth in the assay on DU-145 prostate is -60.3% (active); with K-562 leukemia, 13.4%; in the assay on MALME-3M melanoma, -62.7% (active); with MDA-MB-231 breast it was -33.4% (active); in the assay on RXF 393 renal, -72.8% (active); in the assay on SF-268 CNS it was 65.2%. The growth is -21% (active) with SF-295 CNS, -92.2% (active) in the assay with SF-539 CNS, -46.8% (active) in the assay on UACC-257 melanoma and -23.7% (active) in the assay with M14 melanoma.
`CS(=O)(=O)Nc1ccc(-c2ccc3c(c2)ncn3-c2ccc(NC(=O)Nc3ccc(Br)cc3)cc2)cc1`: the growth was 29.8% in the assay with DU-145 prostate; 4.89% (active) in the assay on K-562 leukemia; -20.2% (active) with MALME-3M melanoma; 13.6% in the assay with MDA-MB-231 breast; -16.8% (active) in the assay on RXF 393 renal; 26.4% in the assay with SF-268 CNS. In addition, the growth with SF-295 CNS is -38.3% (active); with SF-539 CNS, -34.5% (active); in the assay on UACC-257 melanoma it was -16.9% (active); in the assay with M14 melanoma, 4.32% (active).
With `COc1cccc(COc2ccc(/C=C3\Oc4cc(O)ccc4C3=O)cc2)c1`, the growth was 31.8% in the assay on DU-145 prostate; 49.4% in the assay on K-562 leukemia; 14.3% in the assay with MALME-3M melanoma; 28.6% with MDA-MB-231 breast; -19.3% (active) in the assay on RXF 393 renal; 17.2% with SF-268 CNS. Further, the growth with SF-295 CNS is 9.41% (active); in the assay with SF-539 CNS it was 30%; in the assay on UACC-257 melanoma it was 70.6%; with M14 melanoma it was 35.9%.
On to `Clc1ccc(/C=N/Nc2ncnc3sc4c(c23)CCN(Cc2ccccc2)C4)cc1`, for which the growth with DU-145 prostate was 3.38% (active); in the assay with K-562 leukemia, 1.43% (active); in the assay on MALME-3M melanoma, -66.9% (active); in the assay on MDA-MB-231 breast it was -65.8% (active); with RXF 393 renal it was 31.5%; in the assay on SF-268 CNS it was -31.2% (active). For the same compound, the growth was -81.6% (active) with SF-295 CNS, -87.1% (active) in the assay with SF-539 CNS, -15.5% (active) in the assay on UACC-257 melanoma and -63.2% (active) with M14 melanoma.
Regarding `CNCc1cccc2c1OCCCCCC[C@@](C)(O)CC1(CC1)S(=O)(=O)c1ccc(cc1)-c1cnc(N)c(n1)C(=O)N2`, the growth in the assay with DU-145 prostate was -84.5% (active); in the assay with K-562 leukemia it was -37.5% (active); in the assay on MALME-3M melanoma, -75.2% (active); in the assay on MDA-MB-231 breast, -92.8% (active); in the assay with RXF 393 renal, -94.2% (active); with SF-268 CNS, -64.2% (active). In addition, the growth with SF-295 CNS is -100% (active); with SF-539 CNS, -98.9% (active); with UACC-257 melanoma, -75% (active); with M14 melanoma, -38.6% (active).
Take `COc1ccc(N2N=C(c3ccc4c(c3)OCCO4)CC2c2cccc(NC(=O)CCCNS(=O)(=O)c3ccc(F)cc3)c2)cc1` (stereo not given): the growth with DU-145 prostate is 91.5%; in the assay on K-562 leukemia, 56%; with MALME-3M melanoma it was 79.7%; in the assay with MDA-MB-231 breast, 69.2%; in the assay with RXF 393 renal, 68.1%; in the assay on SF-268 CNS it was 56.2%. In addition, the growth in the assay with SF-295 CNS is 65.2%; in the assay with SF-539 CNS, 77.7%; with UACC-257 melanoma, 88%; in the assay on M14 melanoma, 81.9%.
Regarding `O=C(c1ccc(Cl)cc1)C1[C@H](c2ccc(Br)cc2)[C@@H](c2ccccc2)NC12C(=O)Nc1ccccc12` (stereo not given in full), the growth was 12.4% with DU-145 prostate; -15.7% (active) with K-562 leukemia; -35.9% (active) with MALME-3M melanoma; -60.1% (active) in the assay on MDA-MB-231 breast; -59.8% (active) with RXF 393 renal; 12.1% in the assay on SF-268 CNS. Besides, the growth was -54.5% (active) with SF-295 CNS, -57.7% (active) in the assay on SF-539 CNS, -2.88% (active) in the assay on UACC-257 melanoma and 29.4% in the assay with M14 melanoma.
For `O=C(N=Nc1c(O)[nH]c2ccc(Br)cc12)c1ccc2nc(-c3ccccc3)[nH]c2c1`, the growth in the assay with DU-145 prostate is -60.5% (active); in the assay with K-562 leukemia, 1.09% (active); in the assay on MALME-3M melanoma, -99.2% (active); in the assay with MDA-MB-231 breast it was -97.5% (active); in the assay on RXF 393 renal it was -79.7% (active); with SF-268 CNS, -53.3% (active). Also, the growth in the assay with SF-295 CNS is -81.9% (active); with SF-539 CNS it was -97.9% (active); in the assay on UACC-257 melanoma, -19.9% (active); in the assay with M14 melanoma it was -85.9% (active).
For `O=C(c1ccccc1)n1ccc(-c2cc3cc(Br)ccc3oc2=O)n1`, the growth is 37.3% in the assay on DU-145 prostate; 19.9% in the assay on K-562 leukemia; 36.8% in the assay on MALME-3M melanoma; 32% in the assay with MDA-MB-231 breast; 45.2% in the assay on RXF 393 renal; 36.5% in the assay on SF-268 CNS. Also, the growth was 24.4% with SF-295 CNS, 10.5% in the assay with SF-539 CNS, 2.91% (active) in the assay with UACC-257 melanoma and -4.71% (active) in the assay on M14 melanoma.
Take `O=C1Nc2cc(-c3ccc(NC(=O)c4cccc([N+](=O)[O-])c4)cc3)ccc2/C1=C/c1ccc[nH]1`: the growth is 67.7% in the assay with DU-145 prostate; 93.7% in the assay with K-562 leukemia; 98.7% with MALME-3M melanoma; 86.6% with MDA-MB-231 breast; 83.7% in the assay on RXF 393 renal; 98.4% with SF-268 CNS. Moreover, the growth is 83.5% in the assay with SF-295 CNS, 89.2% in the assay on SF-539 CNS, 97.1% with UACC-257 melanoma and 102% in the assay on M14 melanoma.
For `C=C1CCC2C3(C)COC(c4cc(F)cc(F)c4)OC3CCC2(C)C1C/C=C1/C(=O)OCC1O` (stereo not given), the growth in the assay with DU-145 prostate was -52.9% (active); with K-562 leukemia, 12.7%; in the assay on MALME-3M melanoma, -78.8% (active); in the assay on MDA-MB-231 breast it was -63.7% (active); in the assay on RXF 393 renal, -73.7% (active); with SF-268 CNS it was 36.7%. For the same compound, the growth was -82.7% (active) in the assay on SF-295 CNS, -90.9% (active) in the assay with SF-539 CNS, -85.4% (active) with UACC-257 melanoma and -64.6% (active) in the assay with M14 melanoma.
